23 compounds from PubChem BioAssay (NCATS) can be followed below.

“And” between values parts separate entries of the source, which are not always exact repeats. Equal values may be shown once. Unmarked numbers belong to inactive results. Results filed as inconclusive are left out. The source made the active and inactive calls. Unless noted, the call rests on the fitted dose curve; in most records, active means well fitted curve in the direction sought with a large enough effect; inconclusive means small, poorly fitted or top-dose-only effect, or another doubt; inactive means no such curve, though single readings can be large; an effect the other way counts as inactive or inconclusive.

Experiment [1] deals with Cytochrome P450 2C9 (Homo sapiens) (UniProt P11712). Put plainly: qHTS Assay for Inhibitors and Substrates of Cytochrome P450 2C9 (AID 883). Further: on the % scale 0 is the no-effect control and ±100 the full control effect; nearly all actives have a fitted effect of over 60% in size. In a few lines: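 Signal: luciferase luminescence reporting luciferin produced by CYP2C9. Conditions: 10nM enzyme, Luciferin-H 100uM at KM, 25mM KPO4, 37C, 60 min NADPH-driven reaction. Reference: 57uM sulphaphenazole as 100% inhibition.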
Sequence of Cytochrome P450 2C9 (Homo sapiens) (P11712 whole entry, looked up): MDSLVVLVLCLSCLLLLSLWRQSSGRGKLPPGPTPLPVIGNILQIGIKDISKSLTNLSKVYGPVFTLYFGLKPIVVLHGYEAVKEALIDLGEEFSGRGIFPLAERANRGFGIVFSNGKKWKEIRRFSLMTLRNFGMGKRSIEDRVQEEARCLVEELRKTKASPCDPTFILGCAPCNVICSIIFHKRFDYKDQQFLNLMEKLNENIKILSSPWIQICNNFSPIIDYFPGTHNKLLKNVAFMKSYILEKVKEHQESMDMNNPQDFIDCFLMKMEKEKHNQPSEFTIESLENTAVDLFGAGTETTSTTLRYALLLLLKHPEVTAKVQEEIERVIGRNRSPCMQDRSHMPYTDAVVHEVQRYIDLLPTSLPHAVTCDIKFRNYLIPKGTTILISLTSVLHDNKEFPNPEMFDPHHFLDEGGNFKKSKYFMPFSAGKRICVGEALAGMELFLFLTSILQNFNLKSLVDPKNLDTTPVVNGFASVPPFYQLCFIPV
For orientation: In qHTS, concentration-response curves come from the screen itself.

The target in experiment [2] is Cytochrome P450 3A4 (Homo sapiens) (UniProt P08684). The experiment in a line: qHTS Assay for Activators of Cytochrome P450 3A4 (AID 885). Further: nearly all actives have a fitted effect of over 65% in size. Put shortly: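 Luminescent readout of luciferin formed from 25 uM Luciferin-PPXE (KM level) by 20 nM CYP3A4 in 200 mM KPO4, with 60 min NADPH-driven reaction at room temperature after 10 min compound exposure. Ketoconazole (57 uM) defined 100% inhibition.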
Sequence of Cytochrome P450 3A4 (Homo sapiens) (P08684 whole entry, looked up): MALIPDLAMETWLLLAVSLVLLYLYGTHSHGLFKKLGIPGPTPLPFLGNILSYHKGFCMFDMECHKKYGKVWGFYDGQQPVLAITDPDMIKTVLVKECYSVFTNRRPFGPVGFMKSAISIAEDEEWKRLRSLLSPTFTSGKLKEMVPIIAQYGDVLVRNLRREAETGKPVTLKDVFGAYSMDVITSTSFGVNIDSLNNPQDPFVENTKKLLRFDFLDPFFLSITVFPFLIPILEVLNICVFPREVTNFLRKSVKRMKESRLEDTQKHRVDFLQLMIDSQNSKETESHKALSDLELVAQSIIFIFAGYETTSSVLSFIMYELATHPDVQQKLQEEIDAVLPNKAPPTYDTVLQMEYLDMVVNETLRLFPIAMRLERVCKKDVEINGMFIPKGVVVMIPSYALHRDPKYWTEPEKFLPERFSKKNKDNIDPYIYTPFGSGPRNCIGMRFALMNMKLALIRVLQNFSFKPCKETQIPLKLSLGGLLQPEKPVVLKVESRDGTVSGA

The target in experiment [3] is Cytochrome P450 2D6 (Homo sapiens) (UniProt P10635). The experiment in a line: qHTS Assay for Inhibitors and Substrates of Cytochrome P450 2D6 (AID 891).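 Further: luciferin methyl ether substrate demethylated by CYP2D6 with NADPH regeneration; on the % scale 0 is the no-effect control and ±100 the full control effect; nearly all actives have a fitted effect of over 60% in size.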 Put shortly:
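Luminescent read-out of luciferin formed by 5 nM human CYP2D6 demethylating 30 uM Luciferin-ME EGE (Km level) over 60 min at room temperature after NADPH regeneration addition. Data normalized to full inhibition by 1.43 uM quinidine.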

For experiment [4], the target named is Cytochrome P450 2C19 (Homo sapiens) (UniProt P33261). Put plainly: qHTS Assay for Inhibitors and Substrates of Cytochrome P450 2C19 (AID 899). Further: on the % scale 0 is the no-effect control and ±100 the full control effect; nearly all actives have a fitted effect of over 60% in size. Put shortly: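 Signal comes from luciferase acting on luciferin released by CYP2C19-mediated hydroxylation of Luciferin-H EGE, 10uM (KM). Assay mix: 5nM enzyme, 50mM KPO4; 60 min at 37C with NADPH regeneration. Data normalized against 57uM ketoconazole.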
Sequence of Cytochrome P450 2C19 (Homo sapiens) (P33261 whole entry, looked up): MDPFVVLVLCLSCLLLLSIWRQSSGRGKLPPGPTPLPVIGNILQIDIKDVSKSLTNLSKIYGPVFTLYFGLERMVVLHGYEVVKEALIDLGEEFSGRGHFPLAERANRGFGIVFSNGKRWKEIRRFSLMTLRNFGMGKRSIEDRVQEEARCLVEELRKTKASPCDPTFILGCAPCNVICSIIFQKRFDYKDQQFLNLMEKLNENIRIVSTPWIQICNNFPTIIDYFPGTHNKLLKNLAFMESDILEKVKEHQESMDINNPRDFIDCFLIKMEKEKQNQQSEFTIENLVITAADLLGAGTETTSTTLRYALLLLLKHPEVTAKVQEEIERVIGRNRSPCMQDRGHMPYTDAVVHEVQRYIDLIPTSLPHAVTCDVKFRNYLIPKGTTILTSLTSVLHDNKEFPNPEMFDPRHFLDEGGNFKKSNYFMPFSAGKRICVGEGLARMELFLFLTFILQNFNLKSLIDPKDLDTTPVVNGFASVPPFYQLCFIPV

The nature of experiment [5]: qHTS Assay for Identification of Small Molecule Agonists for Hypoxia Response Element Signaling Pathway (AID 914; active means well fitted activation curve with a large enough effect in the signal ratio, with a control signal flat, not every such curve was filed as active; the % refers to the signal ratio; further: % of control where 0% means no effect). As to conditions: ME-180 (cervical carcinoma) HRE-bla reporter, beta-lactamase ratio, CoCl2, 17 h; active compounds read high. Put shortly:
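qHTS titration; ME-180 HRE-bla cells; EC50 CoCl2 co-treatment, 17 h at 37 degrees Celsius; CCF4 dye, ex 405nm, em 460nm and 530nm; %Activity from ratio; AC50.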

Experiment [6] addresses Cytochrome P450 3A4 (Homo sapiens) (UniProt P08684). The experiment in a line: qHTS Assay for Inhibitors and Substrates of Cytochrome P450 3A4 (AID 884). Further: potency means the concentration at half of the fitted maximal effect; nearly all actives have a fitted effect of over 50% in size. In a few lines:
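Luminescent readout of luciferin produced by CYP3A4 (20 nM) dealkylation of Luciferin-PPXE, 25 uM (its KM). NADPH-driven reaction ran 60 min at RT after 10 min compound preincubation; data scaled to 57 uM ketoconazole as 100% inhibition.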

Sequence of Cytochrome P450 2D6 (Homo sapiens) (P10635 whole entry, looked up): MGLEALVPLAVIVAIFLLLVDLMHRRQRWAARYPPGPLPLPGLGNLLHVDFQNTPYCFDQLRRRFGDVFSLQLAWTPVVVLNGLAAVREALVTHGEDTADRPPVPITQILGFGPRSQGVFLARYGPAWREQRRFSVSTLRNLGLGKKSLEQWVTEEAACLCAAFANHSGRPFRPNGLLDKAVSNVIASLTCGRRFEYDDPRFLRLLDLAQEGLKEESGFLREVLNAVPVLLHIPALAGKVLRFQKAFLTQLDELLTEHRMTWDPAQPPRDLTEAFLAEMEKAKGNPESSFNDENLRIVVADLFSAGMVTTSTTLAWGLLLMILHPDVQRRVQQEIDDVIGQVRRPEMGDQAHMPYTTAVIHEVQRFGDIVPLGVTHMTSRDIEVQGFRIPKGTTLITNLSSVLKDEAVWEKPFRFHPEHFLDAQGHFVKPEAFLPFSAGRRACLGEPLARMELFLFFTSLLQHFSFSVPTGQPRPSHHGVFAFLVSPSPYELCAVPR

Consider `COc1ccc(OC2C=CC(c3ccccc3)OC2CO)c(C(C)=O)c1` (stereo not given), for which the Potency entry in experiment [1], in experiment [3] and in experiment [4] was “inactive” throughout. In addition, in experiment [2], the activity change, positive = activation is -57.7% [at 11.4 µM]. As for `C=C/C1=C/Cc2ccccc2C(C[N+](=O)[O-])C(C(=O)OC)(C(=O)OC)C1` (stereo not given), the Potency result in experiment [1] was “inactive”. For the same compound, in experiment [2], the activity change, positive = activation is -46.3% [at 11.4 µM]. In the case of `COC(=O)[C@@H]1CC[C@H](C)[C@@H](c2ccc(C)cc2)N1C(=O)c1ccc(/C=N\OC[C@@H](O)COCc2ccco2)cc1`, the activation in experiment [5] is 9.82%. The same measure, in the same setting: the result for `CO[C@H]1COC(=O)C/C=C\[C@@H](C)COC(=O)[C@H]2CCCN2C(=O)C/C=C\[C@H]1C` reads 11.3%; that for `C[C@@H](c1ccccc1)N1C(=O)[C@H]2[C@@H]3[C@H](O)[C@H](O)CC(=O)[C@H]3CC[C@H]2C1=O`, -2.53% and -2.06%.

Take `C#CCCCO/N=C1/C[C@@H](O)[C@@H](O)[C@@H]2[C@H]3C(=O)N(c4ccc(F)cc4F)C(=O)[C@@H]3CC[C@@H]12`: the Potency in experiment [6] was 3.16 µM (active). Besides, the activity change, positive = activation in experiment [2] was -61.6% [at 11.4 µM].

Consider `C/C(CCN1CCCCc2nc(C)c(C)cc21)=N\O[C@@H](C)CN1CCCc2nc(C)c(C)cc21`, for which the Potency in experiment [6] was 3.16 µM (active). Moreover, the activity change, positive = activation in experiment [2] is -61.2% [at 11.4 µM]. In the case of `CCC1=C(OC(=O)N(CC)CC)N2C(=O)OC(=NCC3CC3)[C@]2(C)[C@H]2C1=CC[C@H]1C(=O)N(c3ccccc3)C(=O)[C@H]12`, in experiment [6], the Potency was 3.16 µM (active). The Potency entry in experiment [2] was “inactive”. Regarding `COC(=O)c1cccc(C23CC4(C2)[C@H](CN(Cc2cccnc2)[C@@H]4c2ccccc2)C3c2ccc(Cl)nc2)c1` (stereo not given in full), the Potency in experiment [6] was 2 µM (active). In addition, the Potency entry in experiment [2] was “inactive”. For `COCCN=C1OC(=O)N2C(=O)C3=C4C(C[C@H]5C(=O)N(CC(=O)OC)C(=O)[C@H]5[C@H]4[C@@]12Cc1ccccc1)[C@H]1C(=O)N(CC(=O)OC)C(=O)[C@H]1[C@H]3C` (stereo not given in full), in that order: 15.8 µM (active) and “inactive”. As for `CCCNC(=O)OC[C@@H]1O[C@H](CCO/N=C(\C)CCN2CCc3nc(CC)c(CC)cc3C2)C=C[C@@H]1Oc1ccc(OC)cc1`, the Potency in experiment [6] is 3.98 µM (active). The activity change, positive = activation in experiment [2] was -86.1% [at 11.4 µM].

Consider `CCC1=C2CC[C@H]3C(=O)N(CC)C(=O)[C@H]3[C@H]2[C@@]2(Cc3ccccc3)C(=NCCOC)OC(=O)N2C1=O`, for which the Potency in experiment [6] is 10 µM (active). Further, the Potency result in experiment [2] was “inactive”. Consider `O=C(N/N=C1/C[C@@H](O)[C@@H](O)[C@@H]2[C@@H]3C(=O)N(Cc4ccc5c(c4)OCO5)C(=O)[C@H]3CC[C@H]12)OCc1ccccc1`, for which the Potency in experiment [6] is 3.98 µM (active). Moreover, the activity change, positive = activation in experiment [2] is -89.7% [at 11.4 µM]. For `C/C(CCN1CCCCc2nc(C)c(C)cc21)=N\O[C@@H](C)CN1CCCCc2nc(C)c(C)cc21`, in that order: 3.98 µM (active) and -81.7% [at 11.4 µM]. For `CCCNC(=O)OC[C@@H]1O[C@H](CCO/N=C\C[C@H]2C=C[C@H](OC(C)=O)[C@@H](COC(C)=O)O2)C=C[C@@H]1Oc1ccc(OC)cc1`, in that order: 3.98 µM (active) and -95.4% [at 11.4 µM]. On to `Cc1ccc2oc(=O)c3c4cc(O)c(O)cc4oc3c2c1`, for which the Potency in experiment [6] was 20 µM (active). The Potency entry in experiment [2] was “inactive”. For `CCC1=C2CC[C@H]3C(=O)N(CC(=O)OC)C(=O)[C@H]3[C@H]2[C@@]2(C)C(=O)N(Cc3ccccc3)C(=O)N2C1=O`, in that order: 15.8 µM (active) and “inactive”. The matching figures for `CCC1=C2CC[C@H]3C(=O)N(CC(=O)OC)C(=O)[C@H]3[C@H]2[C@@]2(Cc3ccccc3)C(=NCCOC)OC(=O)N2C1=O`: 12.6 µM (active) and “inactive”.

With `CCC1=C(OC(=O)N(CC)CC)N2C(=O)OC(=NCC(=O)OC)[C@]2(C)[C@H]2C1=CC[C@H]1C(=O)N(C)C(=O)[C@H]12`, the Potency in experiment [6] is 12.6 µM (active). Also, in experiment [2], the Potency entry was “inactive”. For `S=C=Nc1cccc(NC(=S)NCCCCNC(=S)Nc2cccc(N=C=S)c2)c1`, in that order: 3.16 µM (active) and “inactive”. Take `C#CCCCO/N=C1/C[C@@H](O)[C@@H](O)[C@@H]2[C@@H]3C(=O)N(Cc4ccccc4)C(=O)[C@H]3CC[C@H]12`: in experiment [6], the Potency is 3.98 µM (active). Also, the activity change, positive = activation in experiment [2] was -103% [at 11.4 µM].

As to `COC(=O)[C@H]1C[C@@H]2CC[C@@H](O)C[C@@H]2N1Cc1c(F)cccc1Cl`, in experiment [6], the Potency was 12.6 µM (active). In addition, the Potency entry in experiment [2] is “inactive”. The matching figures for `CCC1=C(OC(=O)N(CC)CC)N2C(=O)OC(=NCc3ccccc3)[C@]2(C)[C@H]2C1=CC[C@H]1C(=O)N(c3ccccc3)C(=O)[C@H]12`: 2.51 µM (active) and “inactive”.
